# About 83,000 compounds went through this panel and 20% of them were active in at least one assay; those are over-represented in the sample as a whole.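 Cell lines were cultured in 96-well plates, exposed to a single compound concentration, and assessed for percent growth 48 hours later.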 The source made the active and inactive calls. The calls were made as follows: active = growth percent below 10; inactive = the rest.
# Test system: MDA-MB-468 breast
# Assay: NCI-60 one-dose screen, 48 h (100 = growth as untreated, 0 = no growth, -100 = all killed)
# Settings: 10 µM unless noted
row,Structure (SMILES),growth
1,CCCCn1c(C)nc2ccc(Nc3nc(Cl)nc4nc[nH]c34)cc21,34.6% (inactive)
2,O=C1NC(=O)/C(=C/c2ccc3nccc(-c4ccncc4)c3c2)S1,-49.2% (active)
3,CCOC(=O)c1cc(C#N)n2ccc3ccccc3c12,98.4% (inactive)
4,Cc1[nH]n(-c2cccc(Cl)c2)c(=O)c1/C=C1\C=c2ccccc2=CC1=O,34.5% (inactive)
5,CN1CCN(CCCOc2cccc3nc(Nc4ccc(Cl)c(C(F)(F)F)c4)ccc23)CC1,-2.83% (active)
6,CCOc1cccc(/C=N/NC(=O)c2ccc(Nc3ccnc(C(F)(F)F)c3)cc2)c1O,-20.9% (active)
7,Nc1cccc(Cl)c1N,-21.1% (active)
8,CN1CCN(c2c(F)cc(NC3=C(Cl)C(=O)c4ncccc4C3=O)cc2F)CC1,-46.6% (active)
9,Cc1nc2scc(-c3ccccc3)n2c(=O)c1CCO,101% (inactive)
10,O=C(c1ccccc1)C(Br)[N+](=O)[O-] (stereo not given),114% (inactive)
11,COc1ccc(-c2ccc(-c3ccc(C(=N)N)cn3)s2)cc1,72.6% (inactive)
12,CCN1C(=S)N(CC)C2C1NC(=S)N2/N=C/C=C/c1ccccc1OC (stereo not given),9.04% (active)
13,NC(=O)SCC(=O)Nc1ccccc1-c1ccccc1,99.9% (inactive)
14,Oc1ccc2ccccc2c1N=Nc1nccs1,-48.6% (active)
15,COc1ccc(C(c2cc(OC)c(OC)c(OC)c2)n2cncn2)cc1O (stereo not given),7.88% (active)
16,COc1ccc(/C=C2\CCCC3=C2N=C2SC=NN2C3c2ccc(OC)c(OC)c2)cc1OC (stereo not given),14.5% (inactive)
17,Cc1ccc(C(=O)c2ccccc2)c(C)c1,111% (inactive)
18,c1ccc(C(c2nc3ncncc3[nH]2)N2CSc3nc4ccccc4n3C2)cc1 (stereo not given),94.8% (inactive)
19,Cn1ncc2c(C(=O)c3ccc(F)cc3)nc(C(C)(C)C)nc21,93.5% (inactive)
20,CCN(CC)Cc1cccc(C(=O)OC)c1,97.2% (inactive)

row,Structure (SMILES),growth
1,C#C[C@@]1(O)[C@@H](CO)O[C@@H](n2cnc3c(-c4ccccc4)ncnc32)[C@@H]1O,111% (inactive)
2,CC1=CC(C)(C)NC(=S)N1c1ccc(S(=O)(=O)O)c2cccc(S(=O)(=O)O)c12,107% (inactive)
3,COc1ccc(C2Nc3c(c(C(C)(C)C)nn3-c3ccccc3)C(=O)CS2)cc1 (stereo not given),112% (inactive)
4,CC(=O)N1C/C(=C/c2ccc(Cl)cc2)C(=O)/C(=C/c2ccc(Cl)cc2)C1,-80% (active)
5,COc1cc(/C=C/C(=O)N2CCC=CC2=O)cc(OC)c1OC,22.7% (inactive)
6,CCc1c(C(=O)N[C@@H](C(=O)OCc2ccccc2)C(C)O)[nH]c2ccc(Cl)cc12 (stereo not given in full),79.1% (inactive)
7,CCCCCCCCN(CCCCCCCC)CC(O)c1cc(-c2ccccc2)nc2ccc(OC)cc12 (stereo not given),104% (inactive)
8,COc1cc(/C=C2/Oc3cc4occc4c(OC)c3C2=O)ccc1OCC(=O)Nc1ccncc1,105% (inactive)
9,Cc1ccc(-c2csc(NC(=O)CSc3nc(-c4ccccc4)cc(=O)[nH]3)n2)cc1,108% (inactive)
10,C=CC(COC(c1ccccc1)(c1ccccc1)c1ccccc1)N(CC)CC (stereo not given),14.5% (inactive)
11,CC1(C)CC[C@]2(C(=O)O)CC[C@]3(C)C(=CC[C@@H]4[C@@]5(C)C[C@@H](Cc6cn([C@@H]7O[C@H](CO)[C@@H](O)[C@H](O)[C@H]7O)nn6)[C@H](O)C(C)(C)[C@@H]5CC[C@]43C)[C@@H]2C1,87% (inactive)
12,Cc1cc2nc3[nH]c4ccccc4c3nc2cc1C,97.5% (inactive)
13,Cc1cc[n+](CCCCCCCCCC[n+]2ccc(C)cc2)cc1,6.78% (active)
14,CCCC(=O)Nc1ccc2c(c1)CN1C(=O)c3ccccc3C1=N2,97.8% (inactive)
15,C#CCOc1ccccc1C(OC(=O)c1ccccc1)C(=O)NC(C)(C)C(C)(C)C (stereo not given),80.5% (inactive)
16,O=C1Nc2ccccc2/C1=C/c1cccn1CCCCn1c2ccccc2c(=O)c2ccccc21,51% (inactive)
17,COc1ccc(-c2nocc2-c2cc(OC)c(OC)c(OC)c2)cc1,-15.5% (active)
18,C#C[C@@]1(O)[C@@H](CO)O[C@@H](n2cc(Cl)c3c(N)ncnc32)[C@@H]1O,-49% (active)
19,O=c1c2ccccc2nc(COc2ccccc2)n1/N=C/C=C/c1ccccc1,89.1% (inactive)
20,C=CCCCCCCCCC(=O)OC(C)C,97.5% (inactive)
